# H9c2 protect: myocardial damage modulation in H9c2 cells | H9c2 cardiomyocytes, H2O2 injury protection, ATPLite, 2 h | protection from H2O2 cell death, % at 20 µM | hit rate 0.63% among 360,000;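 active = compounds giving at least 50% protection of heart cells from peroxide-induced death in the single-dose screen, raw or plate-pattern-corrected value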;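 also: 0% = DMSO wells with peroxide and 100% = DMSO wells without peroxide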
# CRFBP-R2 block: CRF-BP/CRF-R2 complex antagonism; HEK293 CRF-R2/CRF-BP, CRF-induced calcium fluorescence; inhibition, % at 11.8 µM; hit rate 0.59% among 350,000;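 active = inhibition of the ligand-induced calcium signal above about 50% at the single tested concentration, limit read from the data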
# CRFR2-BP ag: agonists of human CRF-binding protein/CRF-R2 receptor complex. hit rate 0.46% among 350,000. HEK293 CRF-R2/CRF-BP, calcium dye fluorescence (FLIPR); percent of saturating CRF peptide response. AID 588473. activation, % at 13.2 µM;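 active = activation of at least 50%, plus an integration ratio under a set limit after plate pattern correction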;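 also: plate controls were neutral control wells without compound for no effect and CRF at EC100 for full effect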
# PfGluPho inh: PfG6PD (Plasmodium falciparum) enzyme inhibition; hit rate 0.78% among 350,000; AID 504690; PfGluPho enzyme, NADPH resazurin-diaphorase fluorescence; inhibition, % at 20 µM;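 active = inhibition reaching at least a set limit at 20 µM in the primary screen, cut at about 59% in these data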;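 also: 0% = DMSO wells with substrate and 100% = DMSO wells lacking glucose-6-phosphate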
# aDG glyco up: alpha-DG glycosylation activation; Pro5-aDG cells, alpha-DG glycosylation AlphaScreen (IIH6); 0% Pro5, 100% B10-LARGE cell signal; activation, % at 10 µM; hit rate 0.22% among 360,000; AID 624168;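 active = activation of at least 8% versus controls, or a plate z-score of at least 8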;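 also: Pro5 are CHO cells carrying HIG-tagged alpha-DG that lacks glycosylation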
# FAS-TE inh: FAS thioesterase (human) inhibition. recombinant FAS-TE, OMFH fluorogenic substrate, fluorescence endpoint. inhibition, % at 15 µM. hit rate 0.67% among 360,000. AID 602261;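 active = compounds whose normalised, plate-corrected inhibition of enzyme fluorescence in the single-dose primary screen is 50% or more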;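 also: 0% = DMSO with enzyme and 100% = substrate without enzyme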
# Numbers without * were called inactive; . = no result shown. Rows were chosen to be rich in hits. Some 3.2% of all compounds tested hit in one or more screens of this group.
SMILES,H9c2 protect,CRFBP-R2 block,CRFR2-BP ag,PfGluPho inh,aDG glyco up,FAS-TE inh
CSc1nc2cc(Cl)ccc2s1,2,52*,-1,1,0,0
N#C/C(=C\c1ccc(N2CCCCC2)o1)C(N)=O,-1,-25,36,9,0,-19
CCCCCCn1cnc2c(c1=O)c1nc3ccccc3nc1n2/N=C/c1ccco1,55*,21,-1,28,0,20
COc1ccc(N2CCN(c3nc4ccccn4c(=O)c3/C=C(\C#N)S(=O)(=O)c3ccccc3)CC2)cc1,5,-3,0,16,0,20
O=C(COc1ccccc1)NCc1ccco1,2,65*,4,-1,0,-9
COc1ccc(NS(=O)(=O)c2ccc3ccccc3c2)c2ncccc12,59*,8,3,-10,0,27
CC(C)NC(=S)NC(=O)c1ccc(-c2ccccc2)cc1,-14,-172,72*,46,0,40
Cc1ccc(Nc2nnns2)cc1C,0,-6,0,59*,0,-10
CC1(C(=O)NS(=O)(=O)C2CC2)CCCN(C(=O)c2ccccc2)C1 (stereo unspecified),-3,.,.,.,0,-6
CCOc1ccc(S(=O)(=O)Nc2nc3ccccc3nc2Nc2ccc(N3CCOCC3)cc2)cc1,-10,-26,77*,12,0,25
Cc1noc(C)c1NC(=O)N(C)C[C@@H]1Oc2ccc(NC(=O)C3CCCCC3)cc2C(=O)N([C@@H](C)CO)C[C@H]1C,11,6,1,0,0,-14
O=C1NC(=S)S/C1=C/c1ccc(Oc2cnccn2)cc1,-10,30,6,-36,0,15
COc1cc(C=O)ccc1OCCOCCOc1ccc(Cl)cc1Cl,-18,69*,-2,5,0,9
CN(c1ccccc1)c1ccc(/C=C(\CCC(=O)O)c2nc3ccccc3s2)cc1[N+](=O)[O-],0,52*,-2,16,0,11
COc1cccc(NC(=O)c2ccc(N3C(=O)C4CCC(C)CC4C3=O)cc2)c1 (stereo unspecified),-1,-7,0,3,0,3
CN(C(=O)C=Cc1ccccc1)c1ccccc1,-2,3,-2,-9,0,-2
COc1ccc(NC(=O)CSc2nnc(N)s2)c([N+](=O)[O-])c1,4,65*,0,-10,0,-8
Cc1cccc(N2CCN(C(=O)c3[nH]c(C(F)(F)F)nc3-c3ccccc3)CC2)c1C,-4,.,.,.,0,-3
CCOC(=O)CSc1nc2c(sc(=S)n2-c2ccc(CC)cc2)c(=O)[nH]1,1,30,-2,-46,0,10
Cc1cc(C)cc(OCC(=O)NNC(=O)CC(C)c2ccccc2)c1 (stereo unspecified),0,0,-1,9,0,-4
COc1ccc(NC(=O)CN(C)C(=O)c2cccc(S(=O)(=O)N3CCN(c4ccc(F)cc4)CC3)c2)cc1,-17,79*,0,4,1,9
COc1ccc(N(C(=O)c2ccco2)C(C(=O)NC2CCCC2)c2ccc(N3CCOCC3)cc2)c(OC)c1 (stereo unspecified),3,53*,0,-4,0,8
S=c1nc(C2CC2)n(-c2ccccc2)[nH]1,2,-11,-1,32,0,-5
CCOc1ccc(CNC(=O)CCC(=O)N2Cc3cccc(OC)c3Oc3ncccc32)cc1,-2,52*,-1,8,0,-6
COc1cc(NC(=O)c2ccco2)c(C(=O)OCC(=O)c2c[nH]c3ccccc23)cc1OC,66*,14,1,-2,-1,-6
SMILES,H9c2 protect,CRFBP-R2 block,CRFR2-BP ag,PfGluPho inh,aDG glyco up,FAS-TE inh
O=[N+]([O-])c1cc2c(cc1C=Nc1ccccc1)OCO2,42,-10,-2,87*,0,-29
Cc1ccc(S(=O)(=O)N2CCN(C(=O)Cn3cnc4c3c(=O)n(C)c(=O)n4C)CC2)cc1C,7,7,0,-2,0,-4
O=C(CCc1nc2ccccc2c(=O)[nH]1)NCCN1C(=O)S/C(=C\c2ccccc2Cl)C1=O,40,-15,-2,2,0,17
Cc1[nH]c(=S)c(C#N)c(C)c1Cc1ccccc1,12,9,1,51,0,1
COc1ccc(-n2c(-c3ccc(Br)cc3)c[n+]3c2SC(C)C3)cc1 (stereo unspecified),-18,18,-2,-19,0,-7
CC(C)(C)C1COc2ccccc2N1C(=O)c1ccccc1Cl (stereo unspecified),-6,-62,57*,15,0,23
COc1cccc(-c2nc(N3CCN(C)CC3)c3ccccc3n2)c1O,51*,4,-3,3,0,2
O=C(COC(=O)c1ccc(=O)[nH]c1)Nc1cccc(S(=O)(=O)N2CCOCC2)c1,-3,10,-1,-8,0,-1
Cc1ccccc1NC(=O)Cc1nc(COC(=O)c2cc([N+](=O)[O-])ccc2NCCO)cs1,7,61*,2,14,0,18
Cc1cc(C)nc(SCC(=O)c2ccc(O)c(O)c2)n1,18,-2,-2,-31,0,-9
COc1ccc(Cl)cc1C(=O)Nc1cccnc1Cl,-7,3,2,12,0,14
CC[C@]12c3[nH]c4ccccc4c3CCN1C(=O)C(CC(=O)NCCCN(C)C)C[C@@H]2C(=O)N1CCN(C(=O)C2CC2)CC1 (stereo partly specified),11,-3,-1,-8,0,-5
Cc1sc2nc(SCC(=O)NCc3cccs3)[nH]c(=O)c2c1C,17,-11,-2,8,0,-4
O=C(Nc1cccc(Cl)c1)c1nc[nH]c1C(=O)NCCCNC(=O)c1[nH]cnc1C(=O)Nc1cccc(Cl)c1,80*,-1,4,12,0,4
O=C(OCCN1C(=O)c2cccc3c(N4CCOCC4)ccc(c23)C1=O)c1cccc(Cl)c1,.,-169,175*,-9,.,.
CC(Oc1ccc(Br)cc1)C(=O)Nc1ccc(S(=O)(=O)NC2=NCCCCC2)cc1 (stereo unspecified),-6,-79,81*,-15,0,6
CC1(C)CC[C@]2(C(=O)O)CC[C@]3(C)C(=CC[C@@H]4[C@@]5(C)CC[C@H](O[C@@H]6O[C@H](C(=O)O)[C@@H](O)[C@H](O[C@@H]7OC[C@H](O)[C@H](O)[C@H]7O)[C@H]6O)C(C)(C)[C@@H]5CC[C@]43C)[C@@H]2C1,-11,-227,256*,-37,0,-5
CCOC(=O)c1cc(C(=O)OCC)c2ccccn2c1=O,11,15,1,-5,0,1
COc1cccc(C2C3CN(C)CC=C3C(C#N)=C(N)C2(C#N)C#N)c1OC (stereo unspecified),-3,-8,72*,-4,0,-41
COc1ccc(S(=O)(=O)n2cccc2)cc1,-1,3,0,9,0,15
CC(=O)NC(C)(c1ccccc1)c1nc(-c2csc3ccccc23)cs1 (stereo unspecified),-8,.,.,.,0,21
COc1ccc(Nc2nnc(C)c3ccccc23)cc1C(N)=O,11,-2,-2,16,0,-10
COc1cc(CNc2ncn[nH]2)ccc1OCc1cccc(C)c1,2,-3,1,6,0,-6

# Bioassay records: PubChem, Sanford-Burnham Center for Chemical Genomics
